From PubChem BioAssay (EPA / NIEHS) come the findings set out here.

Molecules are shown by their SMILES. Activity calls are given as the source filed them. The calls were made as follows: active = hit-call score of the fitted dose curve at least 0.9, where 1 is the maximum; inactive = score below 0.9.

Test [1] can be described thus: APR_HepG2_P-H2AX_72hr: Apredica 72-hour HepG2 Assay for H2AX Phosphorylation (AID 2282916).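 Also: phospho-histone H2A.x immunostain intensity per cell marking DNA damage.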 The conditions noted are these: imaging, actives raise or lower the signal. A digest of the protocol: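 HepG2; cpd 0.39–200 uM ×10 conc, duplicates; 0.5% DMSO; 72 hr. Fix 3.7% formaldehyde 30 min RT, 0.5% Triton X-100 10 min. Anti-phospho-H2A.x 1:200 + Hoechst 2 ug/mL, 60 min RT; ArrayScan imaging.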

Test [2] in a line: APR_HepG2_MitoMembPot_72hr: Apredica 72-hour HepG2 Assay for Mitochondrial Membrane Potential (AID 2282917). The conditions noted are these: imaging, actives raise or lower the signal. The method in brief: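 HepG2 cells dosed 72 hr with compound at 0.39–200 uM in duplicate, 0.5% v/v DMSO final. Mitochondria stained with 250 nM MitoTracker Red CMXRos for 30 min before formaldehyde fixation, imaged by high-content fluorescence; bidirectional fit versus DMSO.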

Test [3] is described as follows: APR_HepG2_MitoticArrest_72hr: Apredica 72-hour HepG2 Assay for Mitotic Arrest (AID 2282918). The conditions noted are these: high-content imaging, actives raise or lower the signal. The method in brief: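 Using high-content imaging of fixed HepG2 cells, phospho-histone H3 signal was measured following a 72 hr incubation with ten-point compound dilutions up to 200 uM. DMSO served as the negative control and baseline for bidirectional curve fitting.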

Test [4] is described as follows: APR_HepG2_MicrotubuleCSK_72hr: Apredica 72-hour HepG2 Assay for Microtubule CSK Stabilty (AID 2282919). To be noted: HepG2 microtubule cytoskeleton, high-content imaging, actives raise or lower the signal. The method in brief:
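HepG2 cells were exposed 72 hr to compound at 0.39–200 uM in duplicate (0.5% DMSO final), then fixed and permeabilized. Alpha-tubulin immunofluorescence was imaged by high-content microscopy, with bidirectional fitting against DMSO and taxol as positive control.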

Test [5] in a line: APR_HepG2_P-H2AX_24hr: Apredica 24-hour HepG2 Assay for H2AX Phosphorylation (AID 2282920). The conditions noted are these: high-content imaging, actives raise or lower the signal. A digest of the protocol: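 Human HepG2 liver cells, treated 24 hr with test chemicals (0.39–200 uM, final DMSO 0.5% v/v), are fixed and co-stained for phospho-H2A.x and c-Jun with Hoechst. Imaged intensity is fitted in both directions against DMSO controls.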

Test [6] can be described thus: APR_HepG2_StressKinase_72hr: Apredica 72-hour HepG2 Assay for Stress Kinase (AID 2282921). The conditions noted are these: HepG2 stress kinase (phospho-c-Jun) imaging, actives raise or lower the signal. A digest of the protocol: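 Dose 0.39–200 uM (10 pts, duplicate), 0.5% DMSO; 72 h; fix 3.7% formaldehyde 30 min RT; Triton permeabilize; anti-phospho-c-Jun/Cy3 + Hoechst 60 min RT; image 20x; fit gain/loss vs DMSO.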

Test [7] is described as follows: APR_HepG2_StressKinase_24hr: Apredica 24-hour HepG2 Assay for Stress Kinase (AID 2282922). The conditions noted are these: HepG2 stress kinase (phospho-c-Jun) imaging, actives raise or lower the signal. The method in brief:
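HepG2 cells exposed 24 h to 0.39–200 uM compound in duplicate (0.5% v/v DMSO final). Cells fixed in 3.7% formaldehyde, permeabilized and immunostained for phospho-c-Jun; read by high-content fluorescence imaging, fitted bidirectionally against DMSO.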

Test [8] in a line: APR_HepG2_MitoMass_72hr: Apredica 72-hour HepG2 Assay for Mitochondrial Mass (AID 2282924).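 Also: MitoTracker Red CMXRos stain intensity per cell imaged as mitochondrial mass.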 The conditions noted are these: high-content imaging, actives raise or lower the signal. The method in brief: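 HepG2 cells dosed 72 hr at 0.39–200 uM (0.5% DMSO), in duplicate. MitoTracker Red CMXRos 250 nM loaded 30 min before formaldehyde fixation; high-content fluorescence imaging, bidirectional fit versus DMSO.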

Test [9] can be described thus: APR_HepG2_NuclearSize_72hr: Apredica 72-hour HepG2 Assay for Nuclear Size (AID 2282925). To be noted: high-content imaging, actives raise or lower the signal. The method in brief: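 HepG2 cells dosed 72 h at 0.39–200 uM (10 concentrations, duplicate) in 0.5% v/v DMSO final. Fixed, Hoechst 33342-stained nuclei imaged; nuclear diameter measured by automated image analysis. Bidirectional fit versus DMSO.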

The nature of test [10]: APR_HepG2_p53Act_72hr: Apredica 72-hour HepG2 Assay for p53 Activation (AID 2282923).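 Also: average cellular p53 protein immunofluorescence intensity in HepG2 cells.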 To be noted: high-content imaging, actives raise or lower the signal. The method in brief: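 10-pt conc. 0.39–200 uM, duplicate, 0.5% DMSO; 72 hr exposure; 3.7% formaldehyde fix, 0.5% Triton perm; sheep anti-p53/Cy5 + Hoechst; ArrayScan 20x, 6 images/well; gain/loss fit vs DMSO.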

For orientation: AC50 means the concentration giving half of the maximal activity seen. Consider `CCOC(=O)O[C@H](C)OC(=O)c1ccc2c(c1)cc(C(=O)NC1CCN(C(C)C)CC1)n2Cc1cc(-c2ccc(Cl)s2)on1`, for which the result in test [1], in [2], in [3], in [6], in [7] and in [8] was inactive. In addition, in test [9], the result was inactive. Further, the half-maximal activity concentration (AC50) in test [4] and in [5] was 94.5 µM (active) in each case.
On to `Oc1ccccc1`, for which the call in test [1], in [2], in [3], in [4], in test [5] and in [6] was inactive. For the same compound, the result in [7], in test [8] and in test [9] was inactive.
In the case of `O=C(O)Cn1c(=O)n(Cc2ccc(Br)cc2F)c(=O)c2ccc(Cl)cc21`, the result in test [1], in test [2], in test [3], in test [4], in test [5] and in test [7] was inactive. Further, the compound was called inactive in [8] and in test [9].
As to `CCCCCCCCCCCC[N+](C)(C)C`, the AC50 was 75.4 µM (active) in test [1], 13.2 µM (active) in [3], 50.4 µM (active) in [5] and 20.5 µM (active) in test [10]. Also, the call in [2], in test [4], in test [7], in [8] and in test [9] was inactive.
Consider `Cc1cn([C@H]2C[C@H](N=[N+]=[N-])[C@@H](CO)O2)c(=O)[nH]c1=O`, for which the compound was classed as inactive in test [1], in test [2], in test [3], in [4], in [5] and in test [7]. Besides, the outcome in test [10], in [8] and in [9] was inactive.
As for `Cc1cc2c(cc1C(F)(F)F)N(C(=O)Nc1ccc(Oc3cccnc3C)nc1)CC2`, the AC50 in test [1] is 22.2 µM (active); in test [3], 46.3 µM (active); in test [4] it was 38.4 µM (active); in test [5], 43 µM (active); in [7], 26.2 µM (active); in test [10] it was 27.8 µM (active). Moreover, the compound was called inactive in test [2], in test [8] and in test [9].
For the compound `O=C(Nc1ccc(Cl)cc1)Nc1ccc(Cl)c(Cl)c1`, the AC50 in test [1] was 6.38 µM (active); in [2] it was 56.3 µM (active); in [3], 5.5 µM (active); in [4] it was 6.77 µM (active); in test [5] it was 4.63 µM (active). For the same compound, the call in test [7], in test [8] and in test [9] was inactive.
As for `Cc1cc(F)ccc1-c1cc(N2CC[C@@H](O)[C@H]2CO)ncc1N(C)C(=O)C(C)(C)c1cc(C(F)(F)F)cc(C(F)(F)F)c1`, the AC50 was 57.7 µM (active) in test [1], 74 µM (active) in [3], 53.8 µM (active) in test [5] and 65 µM (active) in test [10]. Moreover, the call in test [2], in test [4], in test [7], in test [8] and in test [9] was inactive.
On to `CN1C(=O)CC[C@H]1c1cccnc1`, for which the compound was called inactive in [1], in test [2], in test [3], in test [4], in test [5] and in test [7]. In addition, the compound was classed as inactive in [8] and in [9].
With `O=c1c(-c2ccc(O)cc2)coc2cc(O)cc(O)c12`, the outcome in test [1], in test [3], in test [4], in test [5], in [7] and in test [8] was inactive. Also, the outcome in test [9] was inactive. Also, the AC50 in [2] was 57 µM (active).
On to `O=c1ccc2ccccc2o1`, for which the compound was called inactive in test [1], in [3], in test [4], in test [5], in test [7] and in test [8]. Also, in test [9], the compound was classed as inactive. The AC50 in [2] was 100 µM (active).
In the case of `NCc1cccc(C2CCN(C(=O)c3ccc(C#Cc4ccccc4F)o3)CC2)c1`, the AC50 is 17.7 µM (active) in [1]; 98.3 µM (active) in test [2]; 17.2 µM (active) in test [3]; 18.6 µM (active) in [5]; 107 µM (active) in test [9]. The compound was called inactive in [4], in test [7] and in test [8].
Consider `COc1ccc2cc(S(=O)(=O)N[C@H](CC(=O)N[C@H](Cc3ccc(CN4[C@H](C)CCC[C@@H]4C)cc3)C(=O)N(C)C(C)C)c3ccc4c(c3)OCO4)ccc2c1`, for which the AC50 in test [1] is 13.7 µM (active); in test [3], 11.1 µM (active); in test [5], 21.8 µM (active); in [10], 10.7 µM (active); in [8] it was 45 µM (active). For the same compound, the outcome in test [2], in [4], in test [7] and in [9] was inactive.
Turning to `O=C=NCCCCCCN=C=O`, the call in test [1], in test [2], in test [3], in test [4], in [5] and in test [7] was inactive. For the same compound, the compound was called inactive in [10], in [8] and in [9].
In the case of `CCO[Si](CCCNC(N)=O)(OCC)OCC`, the call in test [1], in test [2], in test [3], in test [4], in test [5] and in test [7] was inactive. Besides, the compound was called inactive in test [8] and in [9].
In the case of `CC/C(=C(/CC)c1ccc(O)cc1)c1ccc(O)cc1`, the AC50 was 68 µM (active) in [1]; 71.6 µM (active) in test [2]; 91.2 µM (active) in [3]; 33.1 µM (active) in test [5]; 74.1 µM (active) in test [10]. In addition, the outcome in test [4], in test [7], in test [8] and in test [9] was inactive.
Consider `CCCCCCCCCC(=O)O`, for which the result in test [1], in test [2], in test [3], in [4], in test [5] and in [7] was inactive. Also, the compound was classed as inactive in [8] and in test [9].
Regarding `CN(C)C(=O)C1(N2CCCCC2)CCN(CC[C@@]2(c3ccc(Cl)c(Cl)c3)CN(C(=O)c3ccccc3)CCO2)CC1`, the AC50 is 12.3 µM (active) in test [1]; 6.87 µM (active) in test [3]; 19.6 µM (active) in test [5]; 20.2 µM (active) in test [10]; 6.79 µM (active) in test [9]. Also, the outcome in test [2], in [4], in test [7] and in test [8] was inactive.
On to `c1ccc2n[nH]nc2c1`, for which the result in test [1], in [2], in test [3], in test [4], in [5] and in [7] was inactive. Also, the outcome in [10], in test [8] and in [9] was inactive.
Consider `Oc1ccc2ccccc2c1`, for which the compound was called inactive in [1], in test [2], in [3], in test [4], in test [5] and in [7]. Also, the call in test [8] and in test [9] was inactive.
